# 14-3-3 PPI: modulators of human 14-3-3 gamma - Raf peptide interaction | FP, 14-3-3gamma / TMR-pS259-Raf peptide binding | 0.19% of 160,000 active | P61981 | inhibition, % at 40 µM; in the data active = inhibition above about 30%;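 note: 0% = protein plus tracer without compound and 100% = blank with tracer alone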
# Target sequence (P61981 whole entry, looked up): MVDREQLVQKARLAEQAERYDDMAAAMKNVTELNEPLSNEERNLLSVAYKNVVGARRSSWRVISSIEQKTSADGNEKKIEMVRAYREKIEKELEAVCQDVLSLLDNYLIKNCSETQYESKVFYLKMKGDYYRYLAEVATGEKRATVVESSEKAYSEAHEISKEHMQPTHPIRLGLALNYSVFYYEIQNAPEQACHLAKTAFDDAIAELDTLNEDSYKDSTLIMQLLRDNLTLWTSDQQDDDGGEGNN
# Starred values were filed as active, the others as inactive; + = active, no number. Many of the other results were omitted from the sample, so hits are more common in it than they were.
SMILES,14-3-3 PPI
Cc1nc2ccc(C(=O)O)cc2c2c1CC(C)S2 (stereo unspecified),73*
O=C(COc1ccc([N+](=O)[O-])cc1)Nc1cccnc1,31*
CCOC(=O)CCCSc1nc2sc(C)c(C)c2c(=O)n1-c1ccccc1,44*
COc1ccc2nc3sc(C(=O)Nc4cccc(Cl)c4)cc3cc2c1,-17
CCN(CC)CCCNC(=O)Cn1c(=S)[nH]c2ccccc2c1=O,1
Cc1cc([N+](=O)[O-])ccc1-c1ccc(C=Cc2ccc3cccc(O)c3n2)o1,144*
COc1ccc(-c2cc(C(F)(F)F)nc(N(C)C3CCCCC3)n2)cc1,-3
CC(=O)Nc1ccc(NC2=CC(=NS(=O)(=O)c3cccs3)c3ccccc3C2=O)cc1,-2
O=C(Nc1ccccc1)c1cc(S(=O)(=O)Nc2ccc(Br)cc2)ccc1Cl,-3
O=C1c2ccc3c4c(ccc(c24)C(=O)N1c1cccc([N+](=O)[O-])c1)C(=O)N(c1cccc([N+](=O)[O-])c1)C3=O,-8
CC(=O)c1c2c3c(c(Br)ccc3n(C)c1=O)C(=O)c1ccccc1-2,-1
CCSc1nnc2c(n1)OC(c1ccc(OC3CCCC3)cc1)Nc1ccccc1-2 (stereo unspecified),26
CC(C)CC(C(=O)Nc1ncn[nH]1)N1C(=O)c2ccccc2C1=O (stereo unspecified),-11
O=C(NCc1ccccn1)C1CCN(S(=O)(=O)c2cccs2)CC1,8
O=C(O)C1Cc2c([nH]c3ccccc23)C(c2ccccc2)N1 (stereo unspecified),5
CC(C)(C)NC(=O)CSc1nsc(SCC(=O)NC(C)(C)C)c1C#N,-1
CCOc1ccc(N=Cc2c(O)c(C(=O)Nc3ccccc3OC)cc3ccccc23)cc1,59*
CCOC(=O)CCCSc1nc2sc3c(c2c(=O)n1-c1ccccc1)CCCC3,10
COC(=O)c1sc(NC(=O)C(F)(F)F)c(C(=O)OC)c1C,-8
CC(=O)Oc1ccc2nc(-c3cc([N+](=O)[O-])ccc3Cl)oc(=O)c2c1,-4
O=C(O)Cn1c(-c2ccccc2)nc2ccccc21,-2
COc1ccc2c(c1)C=CC1(O2)N(C)c2ccccc2C1(C)C (stereo unspecified),-6
Oc1ccc(Cl)cc1C=Nc1ccc2nc(-c3ccccc3)[nH]c2c1,30*
CC(=O)Oc1ccc2ccccc2c1C=Nc1cc([N+](=O)[O-])ccc1C,87*
Cc1ccccc1NC(=O)c1cc2ccccc2c(C=Nc2ccc([N+](=O)[O-])cc2O)c1O,-105
SMILES,14-3-3 PPI
O=C1CN(S(=O)(=O)c2ccc(F)cc2)CC(=O)N1CCc1ccccc1,-6
COc1ccc(C(=O)Oc2ccc(C(C)=O)cc2)c(OC)c1,38*
CC(C)OCCCNC(=O)c1cc(Nc2cccc(C(F)(F)F)c2)nc2ccccc12,-5
O=S(=O)(N=C(Nc1cccc2ccccc12)c1ccccc1)c1ccc(Cl)cc1,-4
CC1(C)CC(=O)C=C(Nc2cc([N+](=O)[O-])ccc2N)C1,1
COc1ccc(OC)c(NC(=O)COc2ccccc2C(C)C)c1,-2
CC(C)Cn1cc(C(=O)N2CCC(C(N)=O)CC2)c2c3ccccc3n(C)c2c1=O,2
CCOc1ccc(NC(=O)CSc2nnc3n2CCCCC3)cc1,4
O=C(Cn1cc2c(n1)CCCC2)NCc1ccccn1,67*
Cc1ccc(N2N=C(c3ccccc3)CC2c2ccccc2)cc1 (stereo unspecified),-9
COc1cc(NC(=O)c2[nH]c(C)c(C(C)=O)c2C)cc(OC)c1,-12
O=[N+]([O-])c1ccccc1-c1ccc(C=Cc2ccc3ccccc3n2)o1,-68
O=C1c2ccccc2C(=O)N1c1ccc(Cl)cc1,0
O=S(=O)(c1ccc(Cl)cc1)N1CC2C3C=CC(C3)C2C1 (stereo unspecified),0
CCN1C(=O)c2cccc3c(S(=O)(=O)N4CCCc5ccccc54)ccc1c23,33*
CCCCCCCNc1c2c3c(cccc3n(C)c1=O)C(=O)c1ccccc1-2,16
NC(=O)c1ccc(N=c2oc3ccccc3cc2C(=O)Nc2ccccc2)cc1,7
Cc1ccc(-c2nc3ccccc3c(=O)n2CC(=O)Nc2ccc(C)c(F)c2)cc1,2
CCOc1ccccc1C(=O)Nc1cc(OC)ccc1OC,6
Cc1ccc(CNC(=O)c2ccc(CNS(=O)(=O)c3ccc(C)cc3)cc2)cc1,-6
Cc1ccc(NC(=O)c2cccc(NC(=O)c3ccccc3C(=O)O)c2)cc1C,-6
Cc1ccc2cc3cc(C(=O)N4CCC(N5CCCCC5)CC4)oc3nc2c1,-6
CCSc1nnc2c(n1)OC(c1ccc3ccccc3c1)Nc1ccccc1-2 (stereo unspecified),139*
Cc1nc2ccccc2n1S(=O)(=O)c1ccc2c(c1)C(=O)c1ccccc1C2=O,-7
CNc1cc(Nc2ccc(C)cc2)c2c3c(onc13)-c1ccccc1C2=O,-89
SMILES,14-3-3 PPI
CCOc1ccc(NC(=O)C2C3C=CC4(O3)C2C(=O)N(C(C)(C)C)C4C(=O)NC2CCCCC2C)cc1 (stereo unspecified),1
CCN1/C(=C/c2ccc3ccccc3[n+]2CC)Sc2ccc(C)cc21,-236
CN1C(=O)c2cccc3c(N4CCOCC4)ccc(c23)C1=O,-5
CCN(C(=O)CCN1C(=S)NC(C)(C)CC1C)c1ccc(C)c(C)c1 (stereo unspecified),51*
Cc1ccc2nc(C)cc(OCC(=O)O)c2c1,-6
O=C(Nc1cccnc1)c1c(O)c2ccccc2[nH]c1=O,0
Cc1ccc(C(=O)NCCNC(=O)c2ccc(C)cc2)cc1,-292
CCc1ccccc1N(C)S(=O)(=O)c1ccc2[nH]cc(C(=O)NCCc3ccccc3)c(=O)c2c1,-2
CCN1C(=O)c2ccc(S(=O)(=O)N3CCCCCC3)c3cccc1c23,1
O=C1c2ccccc2-c2ncnc3cccc1c23,-5
CCS(=O)(=O)Nc1ccc(C2=NN(S(=O)(=O)CC)C(c3ccccc3F)C2)cc1 (stereo unspecified),-279
CCOc1ccc(N=Cc2c(O)c(C(=O)Nc3ccccc3)cc3ccccc23)cc1,71*
C=C(C)CC(Nc1ccc(F)cc1)c1ccco1 (stereo unspecified),-5
COc1cccc(C=Nc2ccc(S(=O)(=O)Nc3ccccn3)cc2)c1O,2
O=C1C(Nc2ccccc2)=CC(=NS(=O)(=O)c2cccs2)c2ccccc21,-79
Cc1cc(C(=O)Oc2ccc3ccccc3c2)ccc1[N+](=O)[O-],6
O=S(=O)(c1cnc[nH]1)N1CCC(Cc2ccccc2)CC1,6
CN(c1ccc(F)cc1)S(=O)(=O)c1ccc2[nH]cc(C(=O)NCc3ccccn3)c(=O)c2c1,+
O=C1c2ccccc2C(=O)c2c1ccc(C(=O)N1CCCC1)c2NCCO,-244
COc1ccc(C(=O)Nc2cc(-c3nc4cc(C)ccc4o3)ccc2Cl)cc1Cl,-81
O=C(CSc1nc2c(cnn2-c2ccccc2)c(=O)[nH]1)Nc1ccc(F)cc1,13
O=C1c2ccccc2C(=O)c2cc(O)ccc21,-17
CCOC(=O)C1=C(C(C)=O)C(c2cccnc2)C(C#N)=C(N)O1 (stereo unspecified),32*
CC(=O)Nc1ccc2nc(NC(=O)COc3ccc(Cl)cc3)sc2c1,-8
O=C(COc1ccccc1)N1CCN(C(=O)COc2ccc(Cl)cc2)CC1,-6
